One may read the AC50 as the concentration at which the activity in the assay is half-maximal.

The structures appear in SMILES notation. Inconclusive results are not listed. Active and inactive are the calls of the source. How the source made its calls, unless noted: active means hit-call score of the fitted dose curve at least 0.9, where 1 is the maximum; inconclusive means response in the unintended direction; inactive means score below 0.9.

A short description of assay [1]: TOX21_p53_BLA_p2_viability: Viability Assessment in the Tox21 HCT-116 p53 Agonism Beta-lactamase Assay, Phase 2 (AID 2283591).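 Further: compound exposure lasted 16 h at 37 °C; actives lower the ATP signal meaning cytotoxicity.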 The method, boiled down:
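HCT116 p53-bla cells, 4000/well, dosed after 5 h plating (217-fold dilution of DMSO stocks) and incubated 16 h at 37C. Viability taken as cellular ATP by CellTiter-Glo luminescence after 30 min RT; signal loss marks cytotoxicity.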

The target in assay [2] is Cellular tumor antigen p53 (Homo sapiens) (UniProt P04637). As to the kind of experiment: TOX21_p53_BLA_p2_ratio: Tox21 HCT-116 p53 Agonism Beta-lactamase Assay, Ratio, Phase 2 (AID 2283592). In outline: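 Read-out is the blue/green (460/530 nm, 405 nm excitation) ratio after 2 h CCF4-AM loading, fitted as gain versus DMSO. Compounds, pinned at 217-fold dilution from DMSO stocks, stayed 16 h on HCT-116 beta-lactamase reporter cells seeded 5 h earlier.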
Sequence of Cellular tumor antigen p53 (Homo sapiens) (P04637 whole entry, looked up): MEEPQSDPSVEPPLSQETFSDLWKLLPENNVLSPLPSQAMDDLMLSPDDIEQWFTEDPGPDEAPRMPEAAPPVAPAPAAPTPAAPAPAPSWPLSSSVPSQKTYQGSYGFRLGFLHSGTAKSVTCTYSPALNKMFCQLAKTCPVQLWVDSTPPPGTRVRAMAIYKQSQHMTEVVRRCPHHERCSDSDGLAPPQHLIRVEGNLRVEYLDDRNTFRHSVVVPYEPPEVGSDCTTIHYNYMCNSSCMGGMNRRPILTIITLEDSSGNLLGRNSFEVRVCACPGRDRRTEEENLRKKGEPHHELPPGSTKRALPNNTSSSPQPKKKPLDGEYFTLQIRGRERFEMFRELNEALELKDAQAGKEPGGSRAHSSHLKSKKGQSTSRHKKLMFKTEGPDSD

Assay [3] can be described thus: TOX21_p53_BLA_p3_viability: Viability Assessment in the Tox21 HCT-116 p53 Agonism Beta-lactamase Assay, Phase 3 (AID 2283593).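 Further: cells exposed to compound for 16 h before reading.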 In outline:
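HCT116 cells, 4000/well, dosed 5 h after plating by pin transfer (217-fold dilution from DMSO stock) and incubated 16 h at 37C, 5% CO2. Viability read as ATP luminescence with CellTiter-Glo after 30 min at room temperature.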

In assay [4] the target is Cellular tumor antigen p53 (Homo sapiens) (UniProt P04637). Description: TOX21_p53_BLA_p3_ratio: Tox21 HCT-116 p53 Agonism Beta-lactamase Assay, Ratio, Phase 3 (AID 2283596). In outline:
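Cells were seeded at 4000/well, rested 5 h at 37C, then dosed with DMSO compound solutions (217-fold dilution) for 16 h. CCF4-AM substrate was loaded for 2 h at room temperature, and the 460/530 nm emission ratio was fitted for gain of signal versus DMSO.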

Assay [5] is described as follows: TOX21_p53_BLA_p4_viability: Viability Assessment in the Tox21 HCT-116 p53 Agonism Beta-lactamase Assay, Phase 4 (AID 2283597).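 Further: hits lower the luminescence signal meaning cytotoxicity.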 The method, boiled down:
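Cytotoxicity as reduced cellular ATP (CellTiter-Glo luminescence, 30 min room temperature), measured in the same wells following the CCF4 FRET p53 reading. Human HCT-116 cells received compounds in DMSO (217-fold dilution) for 16 h.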

The target in assay [6] is Cellular tumor antigen p53 (Homo sapiens) (UniProt P04637). Description: TOX21_p53_BLA_p5_ratio: Tox21 HCT-116 p53 Agonism Beta-lactamase Assay, Ratio, Phase 5 (AID 2283599). The method, boiled down: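 HCT-116 p53-bla cells (4000/well) plated 5 h, dosed with compound (217-fold DMSO dilution) for 16 h at 37 C; CCF4-AM substrate 2 h at room temperature. Activity is the 460/530 nm emission ratio (405 nm excitation), fitted in gain-of-signal direction versus DMSO.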

Assay [7] in a line: TOX21_p53_BLA_p5_viability: Viability Assessment in the Tox21 HCT-116 p53 Agonism Beta-lactamase Assay, Phase 5 (AID 2283600). The method, boiled down: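 Viability came from CellTiter-Glo ATP luminescence, read after 30 min at room temperature. Before this, HCT-116 p53-bla cells (4000/well) had 16 hours of compound exposure at 37C, with DMSO stocks diluted 217-fold on transfer.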

Assay [8] addresses Cellular tumor antigen p53 (Homo sapiens) (UniProt P04637). Description: TOX21_p53_BLA_p4_ratio: Tox21 HCT-116 p53 Agonism Beta-lactamase Assay, Ratio, Phase 4 (AID 2283601). In outline: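 HCT-116 p53 beta-lactamase reporter cells (4000/well) preincubated 5 h, then compound (217-fold dilution of DMSO stock) for 16 h at 37C. CCF4-AM substrate added 2 h at room temperature; 460/530 nm emission ratio fitted upward versus DMSO.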

The target in assay [9] is Thyroid hormone receptor alpha (Rattus norvegicus) + Thyroid hormone receptor beta (Rattus norvegicus) (UniProt P18113+P63059). As to the kind of experiment: TOX21_TR_LUC_GH3_Antagonist_Followup: Tox21 GH3 Thyroid Hormone Receptor Antagonism Luciferase Follow-Up Assay (AID 2283942). The method, boiled down:
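Luminescence read-out (ONE-Glo, 30 min at room temperature) in GH3 reporter cells challenged with 1.0 nM T3 final. Compounds ran at 92 uM to 5nM over 15 concentrations for 24 h; DMSO served as negative control and baseline.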

In assay [10] the target is THRB (gene 7068) (UniProt P10828). As to the kind of experiment: TOX21_TRB_BLA_Antagonist_Followup_ratio: Tox21 Thyroid Hormone Receptor beta Antagonism Beta-lactamase (BLA) Follow-Up Assay, Ratio (AID 2283958). In outline:
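Using charcoal-stripped 2% FBS medium, human TRβ-LBD/GAL4 reporter HEK293T cells received test compounds for 18 h. The endpoint is the cleaved-to-uncleaved substrate ratio (460/530 nm).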

A short description of assay [11]: TOX21_TRB_BLA_Antagonist_Followup_viability: Viability Assessment in the Tox21 Thyroid Hormone Receptor beta Antagonism Beta-lactamase (BLA) Follow-Up Assay (AID 2283961). The method, boiled down: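 ATP-based CellTiter-Glo luminescence (30 min, room temperature) run in the same wells as the TRβ-bla readout. Cells: GeneBLAzer HEK293T expressing GAL4-TRβ LBD, exposed 18 h at 37C to compounds at 11 concentrations in triplicate, stripped-serum medium.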

Assay [12] deals with Retinoic acid receptor RXR-alpha (Homo sapiens) (UniProt P19793). Description: TOX21_TR_RXR_BLA_Antagonist_Followup_ratio: Tox21 Thyroid Hormone Receptor beta Retinoid X Receptor alpha (RXRa) Antagonism Beta-lactamase (BLA) Follow-Up Assay, Ratio (AID 2283972). In outline: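 After 5 h attachment at 37C, HEK293T RXRa-bla cells (2,500/well, 2% charcoal-stripped FBS, no phenol red) received compounds at 11 concentrations in triplicate for 16 h. Beta-lactamase read as 460:530 nm ratio after 2 h RT substrate loading.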
Sequence of Retinoic acid receptor RXR-alpha (Homo sapiens) (P19793 whole entry, looked up): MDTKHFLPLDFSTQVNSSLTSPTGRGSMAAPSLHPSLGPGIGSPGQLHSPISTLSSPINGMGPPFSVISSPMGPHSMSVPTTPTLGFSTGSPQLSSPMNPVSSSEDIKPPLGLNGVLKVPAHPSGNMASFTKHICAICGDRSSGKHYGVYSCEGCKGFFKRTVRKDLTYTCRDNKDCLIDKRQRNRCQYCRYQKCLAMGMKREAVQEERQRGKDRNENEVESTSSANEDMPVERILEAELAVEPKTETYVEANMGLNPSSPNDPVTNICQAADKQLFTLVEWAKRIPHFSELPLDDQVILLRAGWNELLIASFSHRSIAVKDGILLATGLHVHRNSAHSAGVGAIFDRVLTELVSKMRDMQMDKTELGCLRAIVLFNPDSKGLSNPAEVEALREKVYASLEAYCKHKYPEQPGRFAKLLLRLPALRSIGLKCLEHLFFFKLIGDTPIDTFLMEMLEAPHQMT

The nature of assay [13]: TOX21_TR_RXR_BLA_Antagonist_Followup_viability: Viability Assessment in the Tox21 Thyroid Hormone Receptor beta Retinoid X Receptor alpha (RXRa) Antagonism Beta-lactamase (BLA) Follow-Up Assay (AID 2283979). In outline:
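RXRa-bla HEK293T cells (2,500/well, phenol red-free DMEM, 2% charcoal-stripped FBS) were attached 5 h, then exposed to compounds at 11 concentrations in triplicate for 16 h at 37C. Viability measured by CellTiter-Glo ATP luminescence, bidirectional fitting versus DMSO.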

Assay [14] addresses PGR (gene 5241) (UniProt P06401). As to the kind of experiment: TOX21_PR_BLA_Followup_Antagonist_ratio: Tox21 HEK293 Progesterone Receptor (PR) Antagonism Beta-lactamase Follow-Up Assay, Ratio (AID 2283934).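 Further: PR-UAS-bla HEK293T cells stimulated with 1 nM R5020 agonist for 16 hr.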 The method, boiled down: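 Measured in PR-UAS-bla HEK293T cells co-treated with compound and 1 nM promegestone for 16 hr; beta-lactamase ratio read after 2 h FRET substrate loading, with parallel CellTiter-Glo cytotoxicity.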

The nature of assay [15]: TOX21_PR_BLA_Followup_Agonist_viability: Viability Assessment in the Tox21 HEK293 Progesterone Receptor (PR) Agonism Beta-lactamase Follow-Up Assay (AID 2283935).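 Further: signal loss means lower viability so actives are cytotoxic.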 In outline: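 Viability is read as CellTiter-Glo luminescence, where loss of signal indicates cytotoxicity. The cells are PR-UAS-bla HEK293T given compounds for 16 hr at 37C and 5% CO2, in the same wells used for the bla readout.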

A short description of assay [16]: TOX21_PR_BLA_Followup_Antagonist_viability: Viability Assessment in the Tox21 HEK293 Progesterone Receptor (PR) Antagonism Beta-lactamase Follow-Up Assay (AID 2283936).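 Further: cells exposed to compound with R5020 agonist for 16 h; hits lower the luminescence signal meaning cytotoxicity.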 In outline: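 PR-UAS-bla HEK293T cells in medium with 2% charcoal-stripped FBS were treated with compounds plus R5020 for 16 hr at 37C. After the beta-lactamase read, CellTiter-Glo was added to the same wells and luminescence read after 30 min at room temperature.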

Assay [17] has as its target THRA (gene 7067) (UniProt P10827). Description: TOX21_TRA_COA_Antagonist_Followup_ratio: Tox21 Thyroid Hormone Receptor alpha Antagonism through Coactivator Recruitment Follow-Up Assay, Ratio (AID 2283953). The method, boiled down: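 We measured antagonism of T3-type coactivator recruitment using a TR-FRET ratio (emission 520 and 495 nm) between a Tb-labelled anti-GST antibody on TRα LBD (2.5 nM) and SRC-2 peptide (200 nM). Activity was scaled between DMSO and T3 wells.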

Assay [18] in a line: CCTE_Harrill_HTTr_Viability_MCF7: CCTE's 6-hour Cell Viability Assessment for the High-Throughput Transcriptomics (HTTr) Platform, in MCF-7 cells cultured in DMEM + 10% fetal bovine serum, Harrill Lab (AID 2284010; active means hit-call score of the fitted dose curve at least 0.9, where 1 is the maximum; inactive means score below 0.9). In outline: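 Eight-point concentration series, six-hour exposure. Propidium iodide exclusion imaged to assess membrane integrity as a cytotoxicity readout; bidirectional fitting was done with DMSO as negative control and activity baseline.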

Assay [19] in a line: CCTE_Harrill_HTTr_Apoptosis_MCF7: CCTE's 6-hour Apoptosis Assessment for the High-Throughput Transcriptomics (HTTr) Platform, in MCF-7 cells cultured in DMEM + 10% fetal bovine serum, Harrill Lab (AID 2284011; active means hit-call score of the fitted dose curve at least 0.9, where 1 is the maximum; inactive means score below 0.9). The method, boiled down:
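High-content imaging of CellEvent Caspase 3/7 Green signal follows a six-hour exposure, with eight concentrations per chemical. MCF-7 cells grown in DMEM plus 10% fetal bovine serum; activity fitted in both directions against DMSO.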

A short description of assay [20]: CCTE_Harrill_HTTr_CellCount_MCF7: CCTE's Cell Proliferation Assessment for the High-Throughput Transcriptomics (HTTr) Platform, Harrill Lab (AID 2284012).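 Further: count of Hoechst-stained nuclei per well by high-content imaging in MCF-7 cells; cells exposed to compound for six hours; intended direction is loss of nuclei count meaning fewer cells.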 The method, boiled down:
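For this full-screen endpoint, MCF-7 cultures received eight compound dilutions for six hours. Well nuclei counts from Hoechst imaging were analyzed relative to DMSO.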

Sequence of PGR (gene 5241) (P06401 whole entry, looked up): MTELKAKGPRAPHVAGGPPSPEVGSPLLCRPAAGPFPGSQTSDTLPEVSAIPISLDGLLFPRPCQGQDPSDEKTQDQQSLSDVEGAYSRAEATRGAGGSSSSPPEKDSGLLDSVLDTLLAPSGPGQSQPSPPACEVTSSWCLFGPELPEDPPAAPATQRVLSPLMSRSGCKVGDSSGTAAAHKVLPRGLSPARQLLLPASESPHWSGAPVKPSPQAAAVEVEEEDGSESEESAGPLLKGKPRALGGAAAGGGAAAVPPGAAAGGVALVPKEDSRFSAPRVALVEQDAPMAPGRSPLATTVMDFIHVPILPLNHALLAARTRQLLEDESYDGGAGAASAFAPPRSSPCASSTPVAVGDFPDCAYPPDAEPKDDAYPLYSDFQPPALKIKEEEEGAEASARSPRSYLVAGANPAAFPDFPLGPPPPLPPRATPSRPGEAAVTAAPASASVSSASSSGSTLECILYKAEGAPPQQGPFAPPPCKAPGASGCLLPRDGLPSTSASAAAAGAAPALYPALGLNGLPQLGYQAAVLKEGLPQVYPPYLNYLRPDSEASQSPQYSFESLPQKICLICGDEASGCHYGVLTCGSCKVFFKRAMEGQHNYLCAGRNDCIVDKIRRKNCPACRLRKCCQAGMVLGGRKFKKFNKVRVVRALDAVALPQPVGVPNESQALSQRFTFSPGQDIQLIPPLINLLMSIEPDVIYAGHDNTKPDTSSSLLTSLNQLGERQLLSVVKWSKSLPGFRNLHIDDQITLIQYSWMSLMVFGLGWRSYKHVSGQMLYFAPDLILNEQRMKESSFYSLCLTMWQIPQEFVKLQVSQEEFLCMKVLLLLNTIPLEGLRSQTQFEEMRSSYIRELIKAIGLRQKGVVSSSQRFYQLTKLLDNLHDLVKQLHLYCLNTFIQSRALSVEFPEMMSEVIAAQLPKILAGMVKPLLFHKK
Sequence of THRB (gene 7068) (P10828 whole entry, looked up, the tested form may be a part): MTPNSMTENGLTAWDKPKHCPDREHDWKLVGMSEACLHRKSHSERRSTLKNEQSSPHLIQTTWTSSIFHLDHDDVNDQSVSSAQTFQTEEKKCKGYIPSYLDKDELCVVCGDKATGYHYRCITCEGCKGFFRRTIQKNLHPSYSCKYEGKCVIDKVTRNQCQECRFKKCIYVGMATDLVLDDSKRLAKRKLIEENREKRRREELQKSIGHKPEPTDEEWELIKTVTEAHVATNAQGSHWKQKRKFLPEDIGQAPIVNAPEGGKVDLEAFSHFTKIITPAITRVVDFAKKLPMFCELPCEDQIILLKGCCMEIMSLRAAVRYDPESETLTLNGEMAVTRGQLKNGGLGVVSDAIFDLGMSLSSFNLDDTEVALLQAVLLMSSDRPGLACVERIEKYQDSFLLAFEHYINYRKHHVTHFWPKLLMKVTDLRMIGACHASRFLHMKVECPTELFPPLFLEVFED
Sequence of THRA (gene 7067) (P10827 whole entry, looked up, the tested form may be a part): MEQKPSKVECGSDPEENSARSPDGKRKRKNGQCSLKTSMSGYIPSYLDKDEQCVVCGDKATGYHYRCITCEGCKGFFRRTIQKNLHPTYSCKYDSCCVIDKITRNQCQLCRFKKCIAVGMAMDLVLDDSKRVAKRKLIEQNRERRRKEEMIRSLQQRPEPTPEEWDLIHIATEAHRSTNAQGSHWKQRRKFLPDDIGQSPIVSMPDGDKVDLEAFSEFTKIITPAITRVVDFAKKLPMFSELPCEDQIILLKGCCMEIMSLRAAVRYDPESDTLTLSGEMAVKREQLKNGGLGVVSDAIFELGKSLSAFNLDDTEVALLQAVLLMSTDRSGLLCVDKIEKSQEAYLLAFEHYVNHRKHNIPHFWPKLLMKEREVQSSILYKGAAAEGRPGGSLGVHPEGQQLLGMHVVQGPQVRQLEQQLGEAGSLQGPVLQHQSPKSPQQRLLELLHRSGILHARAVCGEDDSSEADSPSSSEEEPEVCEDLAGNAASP

As for `CCN(CC)CCNC(=O)c1c(C)[nH]c(/C=C2\C(=O)Nc3ccc(F)cc32)c1C`, the outcome in [1], in [2], in assay [3], in [4], in assay [6] and in assay [7] was inactive. The AC50 in assay [5] was 17.7 µM (active); in [8], 37.1 µM (active).
Regarding `O=[N+]([O-])c1c(Cl)cccc1-c1c[nH]cc1Cl`, the outcome in [1], in assay [2], in [6], in assay [7] and in assay [8] was inactive. Further, the AC50 in assay [3] was 37.2 µM (active); in assay [4], 23.6 µM (active); in [5], 36.3 µM (active).
As for `C[n+]1c2cc(N)ccc2cc2ccc(N)cc21` (tested in a mixture with another compound), the outcome in assay [1], in assay [3], in [5], in assay [7] and in assay [11] was inactive. The half-maximal activity concentration (AC50) in assay [2] is 11.6 µM (active); in assay [4], 9.45 µM (active); in [6], 9.47 µM (active); in assay [8] it was 6.18 µM (active); in assay [9], 18.2 µM (active); in assay [10], 36 µM (active). Further, the values for the AC50 in [12] and in assay [13] were 19.2 µM (active) and 16.5 µM (active), respectively.
Turning to `CC(C)C[C@H](NC(=O)[C@H](CCc1ccccc1)NC(=O)CN1CCOCC1)C(=O)N[C@@H](Cc1ccccc1)C(=O)N[C@@H](CC(C)C)C(=O)[C@@]1(C)CO1`, the AC50 in assay [1] is 0.757 µM (active); in assay [2], 0.108 µM (active); in assay [3] it was 1.09 µM (active); in assay [4], 0.121 µM (active); in assay [5], 0.759 µM (active); in assay [6], 0.203 µM (active). Further, the AC50 in assay [7] was 1 µM (active); in assay [8], 0.109 µM (active); in [14], 15.9 µM (active). Also, the compound was classed as inactive in assay [15] and in assay [16].
As to `CC(=O)Oc1ccc2c(c1)CC[C@@H]1[C@@H]2CC[C@]2(C)[C@@H](O)CC[C@@H]12`, the outcome in assay [1], in assay [2], in [3], in assay [4], in [5] and in assay [6] was inactive. Also, the outcome in assay [7], in [8], in assay [15] and in assay [16] was inactive. Besides, the AC50 in [14] is 0.846 µM (active).
Regarding `CC1=C[C@H](O)CC(C)(C)[C@H]1/C=C/C(C)=C/C=C/C(C)=C/C=C/C=C(C)/C=C/C=C(C)/C=C/C1=C(C)C[C@@H](O)CC1(C)C`, the call in assay [1], in assay [2] and in [3] was inactive. The AC50 is 39.9 µM (active) in [4]; 35.3 µM (active) in assay [5]; 38.4 µM (active) in assay [6]; 43 µM (active) in assay [7]; 34.8 µM (active) in [8].
As to `CO[C@H]1C[C@@H]2CC[C@@H](C)[C@@](O)(O2)C(=O)C(=O)N2CCCC[C@H]2C(=O)O[C@H]([C@H](C)C[C@@H]2CC[C@@H](OCCO)[C@H](OC)C2)CC(=O)[C@H](C)/C=C(\C)[C@@H](O)[C@@H](OC)C(=O)[C@H](C)C[C@H](C)\C=C/C=C/C=C/1C`, the AC50 in assay [1] is 19.2 µM (active); in assay [2], 17.9 µM (active); in assay [3], 27.4 µM (active); in assay [4], 40.2 µM (active); in assay [5], 21.9 µM (active); in [6] it was 21.9 µM (active). Besides, the results for the AC50 in [7], in [8] and in assay [9] were 20.6 µM (active), 23 µM (active) and 0.00976 µM (active), respectively. In addition, the result in assay [17], in [10], in assay [11] and in assay [13] was inactive.
For `O=C1Nc2ccc(Cl)cc2[C@@](C#CC2CC2)(C(F)(F)F)O1`, the AC50 in assay [1] was 37.1 µM (active); in assay [5] it was 36.3 µM (active); in assay [6], 36.7 µM (active); in assay [7], 38.3 µM (active); in [8], 43.5 µM (active); in assay [14], 17 µM (active). In addition, the result in [2], in [3], in assay [4], in assay [15], in [16] and in [18] was inactive. The result in assay [19] and in [20] was inactive.

The values are drawn from PubChem BioAssay (EPA / NIEHS).
